Source: PubChem BioAssay (NCATS)
Inconclusive results are not listed. Active and inactive are the calls of the source. Calls follow the shape of the dose curve; as a rule, active = well fitted curve in the direction sought with a large enough effect; inconclusive = small, poorly fitted or top-dose-only effect, or another doubt; inactive = no such curve, though single readings can be large; an effect the other way counts as inactive or inconclusive.

Key:
[1] = qHTS for Antimalaria activity screened against the NCATS CANVASS Library (AID 1347380)
Procedure, shortened: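 P. falciparum Dd2-infected RBCs (2.5% hematocrit final, 0.3% parasitemia) in Albumax II RPMI were exposed to compounds in an 11-point qHTS series for 72 h at 37C under 5% O2/5% CO2, then lysed with SYBR Green.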

[2] = Inflammasome Signaling qHTS Counterscreen: IL-1-beta AlphaLISA counterscreen against the NCATS CANVASS Library (AID 1347381)
Procedure, shortened: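 To flag interference with the AlphaLISA read-out, a known amount of purified IL-1-beta (4 pg) replaced cell supernatant. Detection used anti-IL-1-beta acceptor beads, biotinylated antibody and streptavidin donor beads at room temperature.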

[3] = Cytotoxicity qHTS for assessment of Hepg2 cells membrane integrity screened against the NCATS CANVASS Library (AID 1347387)
Procedure, shortened: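 HepG2 cells (2000/well) attached overnight at 37C, then received compounds in an 11-point series at 0.59 nM - 46 uM final for 5 hr. LDH release was detected fluorometrically (ex 560/em 590 nm) with CytoTox-ONE reagent after 10 min at room temperature.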

[4] = qHTS for Activators of p53 Stress Response Pathway screened against the NCATS CANVASS Library (AID 1347388)
Procedure, shortened: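 p53RE-bla HCT-116 cells (4000/well) were plated 5 h at 37C, exposed to compounds for 16 h at 37C over an 11-point concentration series, then loaded with CCF4 for 2 h at room temperature; 460/530 nm emission ratio read.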

[5] = qHTS assay for small molecule disruptors of mitochondrial membrane potential screened against the NCATS CANVASS Library (AID 1347389)
Procedure, shortened: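 HepG2 cells (2,000/well) were plated overnight at 37C, exposed to compound for 1 hr at 37C/5% CO2, then loaded with Mito-MPS dye for 30 min. Depolarization was read as a drop in red (590 nm) to green (535 nm) fluorescence ratio.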

[6] = Secretion counterscreen for inhibitors of the SERCaMP assay screened against the NCATS CANVASS Library (AID 1347390)
Procedure, shortened: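 SH-SY5Y cells with constitutively secreted GLuc reporter, 1000 cells/well, treated 20 h at 37C with compounds at 0.001 - 77 uM final; secreted luciferase read as luminescence after coelenterazine; Brefeldin A as positive control.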

[7] = qHTS for activators of Nrf2/ARE signaling pathway screened against the NCATS CANVASS Library (AID 1347391)
Procedure, shortened: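 ARE-bla HepG2 beta-lactamase reporter cells, 2000 cells/well, were preincubated 5 h, then exposed to compounds (11-point series) for 16 h at 37C. CCF4 fluorescence (ex 405, em 460/530 nm) after 2 h at room temperature.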

[8] = qHTS for activators of dead-cell proteases activity screened against the NCATS CANVASS Library (AID 1347392)
Procedure, shortened: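 HepG2 cells (2000/well) attached 18 h at 37C, then exposed 5 h to compounds (11-point qHTS). Dead-cell protease activity read as luminescence from cell-impermeant AAF-aminoluciferin substrate after 15 min at room temperature.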

[9] = qHTS for inhibitors of ER calcium dysfunction: SERCaMP assay screened against the NCATS CANVASS Library (AID 1347393)
Procedure, shortened: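 qHTS in SH-SY5Y reporter cells: 16 h compound pretreatment, 4 h thapsigargin, then secreted Gaussia luciferase measured by luminescence.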

[10] = Vero-766 cells viability qHTS against the NCATS CANVASS Library: Counterscreen for Zika virus inhibition assay (AID 1347394)
Procedure, shortened: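 Vero 766 cells (1000/well), without Zika virus, were exposed to compounds for 72 h at 37C. Viability was measured by CellTiter Glo luminescence. Media-only wells served as 100% inhibition.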

Measured: outcome

NCCc1c[nH]c2ccc(O)cc12
inactive: [1] | [2] | [3] | [4] | [5] | [6] | [7] | [8] | [9] | [10]

NCCc1c[nH]c2ccccc12
inactive: [1] | [2] | [3] | [4] | [5] | [6] | [7] | [8] | [9] | [10]
